Our source for the inhibition values is PubChem BioAssay AID720582 (The Scripps Research Institute Molecular Screening Center, 2013).

SMILES strings stand for the structures. The campaign covered roughly 370,000 compounds. About 2,300 (0.62%) were called active. This is one part of a sample in which actives are shown more often than they occur.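 The calls were made as follows: active = inhibition above a per-campaign cutoff equal to the mean of compounds falling between control-based bounds plus 3 SD (cut at about 20% in these data); inactive = the rest.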

The target in the assay is Disintegrin and metalloproteinase domain-containing protein 10 (Homo sapiens) (UniProt O14672). Description: blockers of ADAM10 peptide cleavage – biochemical, QFRET, HTS, primary screen (AID 720582).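 Also: 0% = DMSO wells while the 100% control is not disclosed.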 Particulars: recombinant ADAM10, EDANS/DABCYL FRET peptide cleavage, 3 h; at 7 µM; hits give high values.
Chain of Disintegrin and metalloproteinase domain-containing protein 10 (Homo sapiens) (O14672 214-748 limits assumed): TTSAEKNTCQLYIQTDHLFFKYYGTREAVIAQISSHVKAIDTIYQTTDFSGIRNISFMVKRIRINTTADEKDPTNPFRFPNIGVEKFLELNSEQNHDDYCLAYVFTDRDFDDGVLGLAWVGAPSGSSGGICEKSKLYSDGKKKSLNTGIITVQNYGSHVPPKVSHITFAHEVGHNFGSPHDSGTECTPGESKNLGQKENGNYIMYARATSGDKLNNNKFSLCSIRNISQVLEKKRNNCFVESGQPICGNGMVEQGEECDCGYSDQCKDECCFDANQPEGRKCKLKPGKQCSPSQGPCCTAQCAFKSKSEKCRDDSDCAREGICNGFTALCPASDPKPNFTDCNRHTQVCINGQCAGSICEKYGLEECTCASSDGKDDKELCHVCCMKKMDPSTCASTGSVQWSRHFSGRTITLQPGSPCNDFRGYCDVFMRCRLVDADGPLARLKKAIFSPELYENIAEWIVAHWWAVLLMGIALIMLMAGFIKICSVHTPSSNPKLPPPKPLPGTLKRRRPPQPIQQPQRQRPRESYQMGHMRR
What is called inhibition is the drop in the measured response relative to a control, in per cent. Consider `COC(=O)CN1C(C)=Nc2ccc(Br)cc2C1c1ccccc1` (centres undefined), for which the inhibition is -0.34% (inactive).
With `Cc1ccc(Cn2cc(CN3[C@@H](C)COc4cc(Br)ccc4S3(=O)=O)nn2)cc1` the figure was -3.91% (inactive); with `COc1cccc(CC2(CO)CCCN(Cc3nc(-c4cccs4)oc3C)C2)c1` (centres undefined), 0.04% (inactive); with `COc1ccc(Cn2cc(COC(=O)N(C)Cc3ccccc3)nn2)cc1`, 1.83% (inactive).
With `CCOC(=O)c1cccc(NC(=O)CN(C)S(=O)(=O)c2ccc(-c3cocn3)s2)c1` the figure was 8.22% (inactive).
With `c1csc(-c2nnc(SCc3nc4ccccc4[nH]3)o2)c1` the figure was -40.8% (inactive); with `CC(N=Cc1nc(-c2ccccc2)oc1O)c1ccccc1` (centres undefined), 21% (active); with `CCOC(=O)[C@]12CCCC3=C1N(CCC3)C(=O)[C@@H](CC(=O)N1CCSCC1)C2`, 4.75% (inactive).
Consider `c1cncc(CNc2ccnc(-c3ccc4c(c3)OCO4)n2)c1`, for which the inhibition is -4.61% (inactive).
For the molecule `O=C(c1ccncc1)N1CC[C@H]2[C@H](CCCN2Cc2ccc(F)cc2)C1`, the inhibition was -25.2% (inactive).
For the molecule `CCOC(=O)c1ccc(NC(=O)c2nc[nH]c2C(=O)N[C@@H](CCCCNC(=O)OC(C)(C)C)C(=O)OC(C)(C)C)cc1`, the inhibition is -1.17% (inactive).
With `Cc1ccc(S(=O)(=O)N(CC(=O)Nc2cccnc2)c2ccc(Br)cc2)cc1` the figure was 20.1% (active); with `COC(=O)C[C@@H]1CC[C@@H]2[C@H](COc3ccc(NC(=O)c4cccc(F)c4)cc3C(=O)N2C)O1`, 9.14% (inactive).
With `COc1ccc(C2Nc3ccccc3C(=O)N2Cc2cccs2)cc1COc1c(C)cccc1C` (centres undefined) the figure was -298% (inactive); with `COC(=O)c1cc(S(=O)(=O)N2CCN(C(=O)C3CCCO3)CC2)cn1C` (centres undefined), -4.05% (inactive); with `CN1C(=O)C(CC(=O)Nc2ccccc2)S/C1=N/c1nccs1` (centres undefined), 8.04% (inactive).
With `CN(NS(=O)(=O)c1cccs1)c1ncc(C(F)(F)F)cc1Cl` the figure was -3.41% (inactive).
Consider `Cc1cccc(C2c3[nH]c4ccccc4c3CCN2C(=O)c2cc(-c3cccn3C)n[nH]2)n1` (centres undefined), for which the inhibition was 20.4% (active).
With `COc1ccc([C@H]2CC(=O)C=C(c3ccc(CO)cc3)C2)cc1` the figure was -0.95% (inactive); with `CC(c1c[nH]c2ccccc12)c1c(-c2ccccc2)n(C)c2ccccc12` (centres undefined), -17.9% (inactive); with `O=C(NCC1CC1)c1onc(CSc2ccccc2)c1C(=O)NCC1CC1`, 4.44% (inactive).
Take `CCCC(=O)n1nc(NCc2ccc(OC)cc2)nc1NCc1ccc(OC)cc1`: the inhibition is 21.3% (active).
With `C=CCN1C(C(=O)OC)CN(Cc2cn(Cc3ccccc3)nn2)CCS1(=O)=O` (centres undefined) the figure was 2.91% (inactive).
To `Cc1ccc(-n2c(SCC(=O)Nc3ccc(S(=O)(=O)Nc4nccs4)cc3)nnc2-c2ccncc2)cc1` belongs -1.24% (inactive).
As to `O=Cc1cn(CCOc2ccc(F)cc2)c2ccccc12`, the inhibition is 20.7% (active).
To `C=CCn1c(SCC(N)=O)nnc1-c1ccccc1OC` belongs -8.66% (inactive); to `Cc1nc2ccc(C(=O)N3CCN(C(=O)C(C)(C)C)CC3)cc2n1C1CCCC1`, 1.94% (inactive); to `COc1ccc(-c2cc(C(=O)N3CCN(Cc4ccc5c(c4)OCO5)CC3)on2)cc1OC`, -0.99% (inactive).
To `O=C(COC(=O)Cc1c[nH]c2ccccc12)NCCc1ccccc1` belongs 7.22% (inactive); to `Oc1c(Cl)cc(Cl)c(Cl)c1Cc1c(O)c(Cl)cc(Cl)c1Cl`, 36.2% (active); to `C=CCC[C@H](Cc1ccc(F)cc1)C(=O)OC[C@@H](Cc1c[nH]c2ccccc12)NC(=O)[C@H](CC=C)CC(=O)N[C@H](CO)Cc1ccccc1`, 0.78% (inactive).
With `COc1cc(Cl)c(S(=O)(=O)N2CCN(Cc3ccc4c(c3)OCO4)CC2)cc1Cl` the figure was 45.9% (active).
On to `CC12C(=O)N(c3ccccc3)C(=O)C1C(c1ccccc1)N1CCCN12` (centres undefined), for which the inhibition is -2% (inactive).
With `CCOC(=O)[C@@]12CCC3=C1N(CCC3)C(=O)[C@H](CC(=O)N1CCN(C(=O)c3ccco3)CC1)C2` the figure was 0.02% (inactive); with `COC(=O)[C@]12C[C@H](CC(=O)N3CCOCC3)C(=O)N(Cc3ccc(Cl)cc3Cl)C1=C[C@H](COCc1ccccc1)O[C@@H]2C`, 0.45% (inactive); with `C=CS(=O)(=O)N(Cc1nnn(Cc2ccccc2)c1Br)[C@H](C(=O)OC)C(C)C`, 5.21% (inactive).
With `C[C@@H]1COc2cccc(N3CCCC3)c2S(=O)(=O)N1C` the figure was -13.8% (inactive); with `Cc1ccc(S(=O)(=O)c2c(COC(=O)c3cccc(Cl)c3)c(-c3ccccc3)nn2C)cc1`, 4.59% (inactive); with `C=C(C)C#CC(Cc1ccccc1)N(CC1CC1)/C(N)=N/C(=O)OCc1ccccc1` (centres undefined), -71.4% (inactive).
Regarding `Cn1c(Nc2ccccc2)cc(=O)n(C)c1=O`, the inhibition is 7.08% (inactive).
`COC(=O)[C@]12C[C@H](CC(=O)NCc3ccccc3)C(=O)N(CCC3=CCCCC3)C1=C[C@H](C(C)C)O[C@@H]2C1CC1`: the inhibition is 15.1% (inactive).
To `C=C(C)COc1ccc(-c2n[nH]c(C)c2-c2ccccc2)c(O)c1` belongs 23.7% (active); to `O=C(CN1CCCc2ccccc21)NCc1ccc(F)cc1`, 1.16% (inactive).
With `COc1cc(NC(=O)c2cc(-c3ccc(F)cc3OC(C)C)n[nH]2)cc(OC)c1OC` the figure was 9.02% (inactive); with `O=C(CC1SC(=Nc2ccccc2)N(Cc2ccccn2)C1=O)Nc1cccc(Cl)c1` (centres undefined), 21.2% (active); with `C=CCC[C@H](Cc1ccc(F)cc1)C(=O)OC[C@@H](NC(=O)[C@@H](CC=C)CC(=O)N[C@H](CO)Cc1ccccc1)C(C)(C)C`, 8.16% (inactive).
As for `CCOc1cc(NC(=O)c2ccccc2C(=O)O)c(OCC)cc1NC(=O)c1ccccc1F`, the inhibition was 26.7% (active).
To `CN(C)c1ccc(NC(=S)N(CCc2ccccc2)C2CC(=O)N(c3c(Cl)cccc3Cl)C2=O)cc1` (centres undefined) belongs 11.2% (inactive); to `O=C(Nc1cc(Cl)cc(Cl)c1)OCCN1CCCC12CCC(c1ccccc1)CC2` (centres undefined), 4.69% (inactive).
